In the library only some 5.9% were active in any assay of this set; here they are far more common.
FXN GAA850 act: FXN promoter activators, primary screen, cell-based, luciferase luminescence, HEK293 lucGAA850 | HEK293 lucGAA850 FXN promoter luciferase reporter, 24 h; percent of 10 µM SAHA response | activation, % at 6 µM | 360,000 tested, 0.56% active | AID 540364, 2011;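 active = activation above the average of all compounds screened plus 3 SD, cutoff fixed separately per campaign, cut at about 7.5% in these data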
NR0B1 inh: DAX1 (NR0B1) inhibitors, primary screen, cell-based, HEK293, Gal4-DAX1, luciferase luminescence | Nuclear receptor subfamily 0 group B member 1 (Homo sapiens), P51843 | HEK293 Gal4-DAX1 luciferase reporter | inhibition, % at 6.75 µM | 340,000 tested, 0.99% active;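 active = inhibition above the mean over all tested compounds plus 3 SD, cut at about 4.2% in these data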;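 also: inhibition shows as a rise in luminescence from relieved DAX1 repression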
HSF1 inhib: HSF1 inhibitors in luciferase reporter cells, primary screen, cell-based, NIH3T3, luminescence; NIH3T3-HGL HSE-luciferase, MG132-induced, luminescence 8 h; hits give low values; 300,000 tested, 0.77% active; AID 2098, 2009; activity change, negative = inhibition, % at 7.5 µM (by protocol);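 active = more than half of replicate wells show activity change below -50%, luminescence cut by over half; inconclusive = some wells, but at most half, below -50%; inactive = no replicate well below -50%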;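 also: luciferase reports HSF-1 transcriptional activity via heat shock element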
HSP90 inh: HSP90 inhibitors, primary screen, cell lysate, luminescence; 290,000 tested, 0.91% active; inhibition, % at 5.6 µM; Heat shock protein HSP 90 (rabbit reticulocyte lysate; luciferase refolding); Rabbit reticulocyte lysate, luciferase refolding luminescence, 3 h;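 active = inhibition above the screen-wide mean plus 3 SD, computed separately per campaign, cut at about 16% in these data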;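 also: inhibitors lower the luminescence because luciferase stays unfolded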
AHR activator: AHR activators, primary screen, cell-based, luminescence, luciferase reporter, human; AID 2796, 2010; AHR-responsive luciferase reporter cells; activation, % at 5 µM; 320,000 tested, 2.5% active; Aryl hydrocarbon receptor (Homo sapiens), P35869; in the data active = activation above about 47%
Target sequence (P35869 whole entry, looked up): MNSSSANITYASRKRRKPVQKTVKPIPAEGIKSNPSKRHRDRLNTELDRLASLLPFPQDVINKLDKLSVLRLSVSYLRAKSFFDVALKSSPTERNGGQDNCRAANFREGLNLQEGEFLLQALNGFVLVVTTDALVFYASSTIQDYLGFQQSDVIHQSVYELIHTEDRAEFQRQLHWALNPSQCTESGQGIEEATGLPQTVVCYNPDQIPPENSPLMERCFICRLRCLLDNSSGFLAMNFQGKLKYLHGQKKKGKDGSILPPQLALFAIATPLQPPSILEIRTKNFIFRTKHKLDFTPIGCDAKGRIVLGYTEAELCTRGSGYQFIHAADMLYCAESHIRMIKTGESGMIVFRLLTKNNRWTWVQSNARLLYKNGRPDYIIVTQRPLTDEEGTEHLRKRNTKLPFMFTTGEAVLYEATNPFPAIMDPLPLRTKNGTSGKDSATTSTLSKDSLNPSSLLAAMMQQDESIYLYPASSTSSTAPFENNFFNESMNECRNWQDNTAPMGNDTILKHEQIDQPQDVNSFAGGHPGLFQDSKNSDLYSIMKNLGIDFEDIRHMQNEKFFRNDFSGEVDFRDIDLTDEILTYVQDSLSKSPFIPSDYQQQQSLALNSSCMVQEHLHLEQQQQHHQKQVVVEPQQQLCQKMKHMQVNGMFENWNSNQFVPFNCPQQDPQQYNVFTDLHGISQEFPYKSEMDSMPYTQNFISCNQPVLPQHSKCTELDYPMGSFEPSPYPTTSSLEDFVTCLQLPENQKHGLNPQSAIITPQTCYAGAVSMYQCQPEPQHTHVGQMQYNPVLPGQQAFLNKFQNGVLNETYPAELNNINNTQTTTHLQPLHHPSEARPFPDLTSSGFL
HSF-1 act: HSF-1 activators, primary screen, NIH3T3-HGL cells, MG132 stress, luminescence, single point; NIH3T3-HGL HSF-1 luciferase reporter, 8 h; 100% = twice DMSO control signal; activation, % at 9 µM; 300,000 tested, 1.7% active; AID 504408, 2011;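 active = mean replicate activation of at least 50% with a set share of replicates each reaching 50%; inconclusive = only one of those two conditions met; inactive = mean below 50% and too few replicates reaching it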
GAA30 FXN cntr: GAA30 FXN promoter activators, confirmation, counter-screen for GAA850 frataxin promoter activator project, cell-based, luminescence, HEK293, lucGAA30, triplicate. shares compounds with FXN GAA850 act. HEK293 lucGAA30 FXN promoter luciferase, 24 h; DMSO = 0%, 5 µM ipriflavone = 100%. AID 588350, 2011. 1,900 tested, 66% active. activation, % at 6 µM;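 active = mean activation above the mean of solvent-only control wells plus 3 SD, cut at about 22% in these data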;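 also: counterscreen of GAA850 promoter hits where activity marks nonselective or luminescence artifacts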
GAA850 confirm: FXN GAA850 promoter activators in reporter cells, confirmation, cell-based, luminescence, HEK293 lucGAA850, triplicate. AID 588351, 2011. activation, % at 6 µM. 1,900 tested, 86% active. HEK293 lucGAA850 FXN promoter luciferase reporter, 24 h; 100% = activation by SAHA. shares compounds with FXN GAA850 act;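 active = mean activation above a set limit taken from the primary screen, cut at about 8% in these data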
Each line names hits and unclear results; the compound was inactive in the other large screens (follow-up assays come after a bar, where shown).

COc1ccc(Nc2nc(N)nc(CSC(=S)N3CCCCC3)n2)cc1	FXN GAA850 act 8.2 | GAA30 FXN cntr 69 | GAA850 confirm 23
COc1cc(/C=C/C(=O)O)ccc1O	FXN GAA850 act 16 (no result: HSP90 inh) | GAA30 FXN cntr inactive | GAA850 confirm inactive
Clc1ccc2oc(-c3ccccc3)cc(=NCCCN3CCOCC3)c2c1	FXN GAA850 act 9.4 (no result: HSF1 inhib, AHR activator, HSF-1 act) | GAA30 FXN cntr 51 | GAA850 confirm 22
CCS(=O)(=O)c1nc(S(=O)(=O)c2ccc(Cl)cc2)c(N2CCN(C)CC2)s1	none
CCOC(=O)N1CCN(C(=O)c2nn(C)c3c2CSc2ccccc2-3)CC1	none
CC(C)(C)c1ccc(/C=C/C(=O)Nc2nncs2)cc1	FXN GAA850 act 7.6 | GAA30 FXN cntr 108 | GAA850 confirm 39
Cc1ccc(S(=O)(=O)N2CCOCC2)cc1C(=O)OCC(=O)N(Cc1ccccc1)C(C)C	none (no result: HSF1 inhib, HSP90 inh, HSF-1 act)
COc1ccc(N2Cc3cccc(C(=O)O)c3C2=O)cc1	none
Cn1nccc1C(=O)NC1CCCc2c1cnn2-c1ccc(C(C)(C)C)cc1 (stereo not given)	none
CCOc1ccc(NC(=O)Cc2ccccc2)cc1	FXN GAA850 act 8.4 | GAA30 FXN cntr 82 | GAA850 confirm 31
Cc1cc(C)cc(-n2c(SC(C)C(=O)NCc3ccc4c(c3)OCO4)nc3ccccc3c2=O)c1 (stereo not given)	FXN GAA850 act 8.7 | GAA30 FXN cntr 24 | GAA850 confirm 8.2
CCOC(=O)/C(=C\c1ccc(OC)c(OC)c1)C(=O)c1cccnc1	none
O=C(Cc1ccccc1)NC(CSSCC(NC(=O)Cc1ccccc1)C(=O)O)C(=O)O (stereo not given)	none (no result: HSF1 inhib, HSP90 inh, AHR activator, HSF-1 act)
COc1cc(/C=C/C(=O)c2ccc([N+](=O)[O-])o2)ccc1O	FXN GAA850 act 12 (no result: HSP90 inh) | GAA30 FXN cntr inactive | GAA850 confirm inactive
Clc1nc2sccn2c1/C=N/n1cnc2ccccc21	FXN GAA850 act 9.1 | GAA30 FXN cntr 82 | GAA850 confirm 32
O=C(Nc1ccc(Br)cc1Cl)c1ccc2c(=O)n3c(nc2c1)CCC3	FXN GAA850 act 7.9, HSF-1 act 55 (no result: HSP90 inh) | GAA30 FXN cntr 88 | GAA850 confirm 23
COc1cccc(N=Nc2ccc(O)c3ncccc23)c1	FXN GAA850 act 9.6, HSF-1 act 90 | GAA30 FXN cntr inactive | GAA850 confirm inactive
O=C(Nc1cccc(C(=O)O)c1)/C(=C/c1ccc([N+](=O)[O-])cc1)NC(=O)c1ccccc1	none
COc1ccc(C(=O)N2CCCCC2c2cc(C(=O)Nc3cccc(C#N)c3)no2)cc1 (stereo not given)	none (no result: NR0B1 inh, HSF1 inhib, HSP90 inh, AHR activator, HSF-1 act)
O=C(Nc1c(F)cccc1F)c1ccc(-n2cncn2)nc1	none
CCN(CC(=O)NCc1ccc(Cl)cc1)C(=O)COc1ccc(C)cc1C	none
CCNc1ccc(N=Nc2c(C)n(C)n(-c3ccccc3)c2=O)cc1	FXN GAA850 act 8.4 (no result: NR0B1 inh) | GAA30 FXN cntr 29 | GAA850 confirm 13
CCOC(=O)C1=C(C)NC2=C(C(=O)CCC2)C1c1cn(Cc2ccc(Cl)cc2Cl)nc1-c1ccccc1 (stereo not given)	FXN GAA850 act 13 | GAA30 FXN cntr 22 | GAA850 confirm 7.8
CCn1cc(/C=C/C(=O)c2ccc(O)cc2)c(C)n1	FXN GAA850 act 8.7, NR0B1 inh 12.7 | GAA30 FXN cntr 101.7 | GAA850 confirm 24.5
CCCCn1c(/C=N/Nc2nc3ccccc3[nH]2)nc2ccccc21	FXN GAA850 act 12, AHR activator 73 | GAA30 FXN cntr inactive | GAA850 confirm inactive
CN(CC(=O)Nc1ccc(C#N)cc1)CC(=O)Nc1ccc(N2CCOCC2)cc1	none
O=C(O)c1cc(N2C(=O)CCC2=O)ccc1Cl	none
Cc1ccccc1C(=O)Nc1cccc(NC(=O)c2cccnc2)c1	none
CC1(CO)COC2(OC1)C(=O)Nc1ccccc12 (stereo not given)	none (no result: HSF1 inhib, HSP90 inh, AHR activator, HSF-1 act)
O=C(Nc1ccc(Cl)cc1)c1ccc2c(=O)n3c(nc2c1)CCCCC3	FXN GAA850 act 18 | GAA30 FXN cntr 63 | GAA850 confirm 25
CC(C)N(C)c1ncnc2c1ncn2[C@H]1CN(Cc2ccc(-c3ccccc3)cc2)C[C@@H](CO)O1	none (no result: NR0B1 inh, HSF1 inhib, HSP90 inh, AHR activator, HSF-1 act)
O=C(Cn1nc(-c2ccc(N3CCOCC3)c([N+](=O)[O-])c2)c2ccccc2c1=O)N1CCCCC1	FXN GAA850 act 8.3 | GAA30 FXN cntr 38 | GAA850 confirm 14
CC(C)(C)OC(=O)NCCCCCNC(=O)c1nc[nH]c1C(=O)NCCCCCNC(=O)OC(C)(C)C	none (no result: HSF1 inhib, HSP90 inh, HSF-1 act)
COCc1cc(C)nc2sc(C(=O)Nc3cccc(OC)c3)c(N)c12	FXN GAA850 act 7.7, NR0B1 inh 4.9 | GAA30 FXN cntr 115 | GAA850 confirm 38
Cc1ccc(NC(=O)CSCC(=O)Nc2ccccc2N2CCCCC2)cc1	FXN GAA850 act 11.6 (no result: HSP90 inh) | GAA30 FXN cntr inactive | GAA850 confirm 13.4
O=C(NC1CCN(C(=O)Nc2ccc(F)cc2)CC1)c1ccc(F)cc1	none
CCc1ccc(-c2cn(C3CCCCC3)c(=S)[nH]2)cc1	FXN GAA850 act 8.0, AHR activator 62.5 | GAA30 FXN cntr 58.2 | GAA850 confirm 24.3
O=C(C1COc2ccccc2O1)N1CCc2ccccc21 (stereo not given)	FXN GAA850 act 8.0 | GAA30 FXN cntr 73 | GAA850 confirm 32
CC1CCCC(C)N1C(=O)CSc1nnc(COc2ccc(F)cc2)o1 (stereo not given)	none
Cc1onc(-c2c(Cl)cccc2Cl)c1NC(=O)NN(C)c1ccc([N+](=O)[O-])cn1	none
N#CC(c1ccccc1)C(CC(=O)c1ccccc1)c1ccccc1 (stereo not given)	none (no result: HSF1 inhib, HSP90 inh, AHR activator, HSF-1 act)
CC1(Cc2ccc(C(F)(F)F)nc2)C(=O)Nc2cc(-c3ccccc3Cl)ccc21 (stereo not given)	FXN GAA850 act 14 (no result: NR0B1 inh, HSF1 inhib, HSP90 inh, AHR activator, HSF-1 act) | GAA30 FXN cntr inactive | GAA850 confirm 14
Cc1sc(NC(=O)c2ccccc2)c(C#N)c1-c1ccccc1	FXN GAA850 act 11, HSF-1 act 57 | GAA30 FXN cntr 111 | GAA850 confirm 38
COc1ccc(Nc2cnn(-c3nc4ccccc4s3)c(=O)c2Cl)cc1	FXN GAA850 act 20.1 | GAA30 FXN cntr 30.8 | GAA850 confirm 39.1
CN(C)c1ccc(/C=C/c2nnnn2-c2ccccc2)cc1	FXN GAA850 act 8.3 | GAA30 FXN cntr 125 | GAA850 confirm 38

Bioassay records (PubChem)
